According to PubChem BioAssay (NCI):
Compounds without any hit were thinned out: in the full panel of roughly 83,000, 20% have a hit.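 Interpretation: 100, growth as untreated; towards 0, rising growth inhibition; 0, no net growth; 0 to -100, cell death. Compounds scoring below 10 were considered active.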 Unmarked numbers belong to inactive results. Activity calls are given as the source filed them.

Columns and labels:
Assay in all cases: NCI-60 one-dose screen, 48 h (100 = growth as untreated, 0 = no growth, -100 = all killed)
Conditions in all cases: 10 µM unless noted
SK-MEL-2 melanoma = test system: SK-MEL-2 melanoma
EKVX NSCLC = test system: EKVX NSCLC
SN12C renal = test system: SN12C renal
UO-31 renal = test system: UO-31 renal
TK-10 renal = test system: TK-10 renal
ACHN renal = test system: ACHN renal
CAKI-1 renal = test system: CAKI-1 renal
A498 renal = test system: A498 renal
CCRF-CEM leukemia = test system: CCRF-CEM leukemia
MOLT-4 leukemia = test system: MOLT-4 leukemia
SR leukemia = test system: SR leukemia
RPMI-8226 leukemia = test system: RPMI-8226 leukemia
OVCAR-8 ovarian = test system: OVCAR-8 ovarian
OVCAR-5 ovarian = test system: OVCAR-5 ovarian
OVCAR-4 ovarian = test system: OVCAR-4 ovarian
SK-OV-3 ovarian = test system: SK-OV-3 ovarian
IGROV1 ovarian = test system: IGROV1 ovarian
OVCAR-3 ovarian = test system: OVCAR-3 ovarian
HS 578T breast = test system: HS 578T breast
NCI/ADR-RES ovarian = test system: NCI/ADR-RES ovarian

Row | SMILES | growth (SK-MEL-2 melanoma) | growth (EKVX NSCLC) | growth (SN12C renal) | growth (UO-31 renal) | growth (TK-10 renal) | growth (ACHN renal) | growth (CAKI-1 renal) | growth (A498 renal) | growth (CCRF-CEM leukemia) | growth (MOLT-4 leukemia) | growth (SR leukemia) | growth (RPMI-8226 leukemia) | growth (OVCAR-8 ovarian) | growth (OVCAR-5 ovarian) | growth (OVCAR-4 ovarian) | growth (SK-OV-3 ovarian) | growth (IGROV1 ovarian) | growth (OVCAR-3 ovarian) | growth (HS 578T breast) | growth (NCI/ADR-RES ovarian)
1 | C(=N\Nc1nc(N/N=C/c2ccc3c(c2)OCO3)nc(N2CCCCC2)n1)/c1ccc2c(c1)OCO2 | 103% | 93.7% | 79.7% | 74.4% | 121% | 94.9% | 98.9% | 51.7% | 20.4% | 56.3% | 0.113% (active) | 56.2% | 90.1% | 118% | 110% | 140% | 76.9% | 105% | 104% | 85.5%
2 | COc1ccc2c(c1)c(-c1nc(N)nnc1-c1c[nH]c3ccccc13)cn2C | 52.6% | 43.9% | 53.6% | 50.9% | 92.8% | 44.7% | 31.1% | 4.9% (active) | 28.7% | 25.5% | 14.8% | 41.8% | 51.3% | 72.2% | 66.4% | 63% | 30.5% | 19.7% | 35.3% | 49.8%
3 | CCC(=C(c1ccc(OCCN2CCCCCC2)cc1)c1ccc(OCCN2CCCCCC2)cc1)c1ccc(Cl)cc1 | -29.9% (active) | 54.5% | 48.3% | 13.6% | 114% | 26.2% | 44.3% | 84.4% | 3.5% (active) | 4.03% (active) | -5.89% (active) | -29.7% (active) | 2.46% (active) | 58.3% | 47.2% | 96.7% | 2.76% (active) | 30.8% | -51% (active) | 29.4%
4 | COc1cccc2c1[C@H](OC)[C@]13O[C@@]1(C2=O)[C@H](O)[C@H](C)[C@@](O)(C(=O)[C@@H]1O[C@H]1C)[C@@H]3O | -55.7% (active) | -39.5% (active) | -8.82% (active) | -16.1% (active) | -22.6% (active) | 1.83% (active) | -23.4% (active) | -82.4% (active) | -20.3% (active) | -39.8% (active) | -30% (active) | -27.5% (active) | -13.2% (active) | 6.04% (active) | -13.3% (active) | -10.4% (active) | 7.69% (active) | -34.6% (active) | -30% (active) | -23% (active)
5 | CN(C)CCCOc1ccc(C(=C(c2ccccc2)C2CCCC2)c2ccc(OCCCN(C)C)cc2)cc1 | -94.3% (active) | -82.2% (active) | -82.2% (active) | -96.8% (active) | -93% (active) | -94.5% (active) | -79.3% (active) | -82.4% (active) | -35.2% (active) | -58% (active) | -37% (active) | -32.1% (active) | -84.2% (active) | -92.9% (active) | -89.4% (active) | -86.4% (active) | -84.7% (active) | -91.7% (active) | -60.7% (active) | -80% (active)
6 | CC(=C(c1ccc(OCCCN(C)C)cc1)c1ccc(OCCCN(C)C)cc1)c1ccc(Cl)cc1 | 99.3% | 94.7% | 85.5% | 88.5% | 96.5% | 92.6% | 92.6% | 79.2% | 66.8% | 65.3% | 21.7% | 79.3% | 100% | 100% | 108% | 103% | 87.1% | 91.1% | 81.8% | 95.2%
7 | CC1=C(C)C(=O)C(Nc2cccc(C(=O)OC(C)(C)C)c2)=C(Cl)C1=O | 95.8% | 90.2% | 84.1% | 86.5% | 116% | 79.6% | 76.1% | 59.8% | 21.9% | 45.3% | 16.3% | 10.3% | 92.9% | 106% | 80.2% | 103% | 12.4% | 101% | 97.2% | 97.6%
8 | CC1(C)C=Cc2cc(/C(N)=N/C(N)=N/c3nc4ccccc4s3)ccc2O1 | 110% | 30.7% | 52.4% | 64.9% | 113% | 88.7% | 65.3% | 114% | 46.3% | 61.8% | 6.81% (active) | 80.2% | 76.5% | 95.9% | 82.7% | 124% | 52.5% | 103% | 101% | 81.7%
9 | NC(=O)c1c(NC(=O)c2ccc(C(F)(F)F)cc2)sc2c1CCC(=O)C2 | 51.3% | 24.8% | 12.4% | -86.4% (active) | 17% | -47.1% (active) | -24.3% (active) | 89.4% | -4.99% (active) | 4.59% (active) | 1.33% (active) | -30.3% (active) | 9.01% (active) | 9.87% (active) | -66.9% (active) | 37.5% | 16.2% | -17.2% (active) | 19.4% | 0.891% (active)
10 | CC1(C)CC[C@]23CC[C@]4(C)[C@H](CC[C@@H]5[C@@]6(C)CC[C@H](N)C(C)(C)[C@@H]6CC[C@]54C)[C@H]2[C@H]1OC3 | 108% | 63.1% | 79.1% | 82.7% | 135% | 36.5% | 1.94% (active) | 108% | -5.4% (active) | -13.3% (active) | -22.5% (active) | -24.1% (active) | 85.6% | 112% | 96.7% | 101% | 69.9% | 70.2% | 94.4% | 2.93% (active)
11 | CCOC(=O)c1cnc2c(-c3ccc(Cl)c(Cl)c3)cnn2c1 | 83.9% | 81.3% | 95.7% | 80.2% | 117% | 104% | 67.2% | 82.8% | 68.4% | 62.3% | 23.1% | 87.7% | 93.6% | 99.8% | 98.8% | 90.8% | 79.1% | 70.8% | 82.6% | 58.5%
12 | COc1ccc(-c2cnc(NC(=O)CCCCCCNC(=O)C(O)(O)C(F)(F)F)s2)cc1 | -27.3% (active) | 19.6% | 3.72% (active) | -27.4% (active) | -20.1% (active) | -29.5% (active) | -39.9% (active) | -44.2% (active) | 18.7% | 6.5% (active) | 13.2% | 14% | -3.57% (active) | 4.6% (active) | -9.83% (active) | -19.3% (active) | -18.7% (active) | -50.6% (active) | 9.86% (active) | -2.38% (active)
13 | CC(=O)Nc1ccccc1-c1nc2ccccc2s1 | 104% | 96.1% | 92.5% | 89.1% | 97.7% | 102% | 95.4% | 84.4% | 98.4% | 104% | 110% | 113% | 103% | 102% | 97.4% | 108% | 101% | 112% | 106% | 98.5%
14 | Cn1cc(C2=C(c3coc4cc(Br)ccc34)C(=O)NC2=O)c2ccccc21 | 96.5% | 67% | 95.7% | 52.5% | 101% | 88.2% | 50.5% | 79.8% | 62.5% | 52.9% | 29.5% | 98.9% | 87.2% | 113% | 100% | 53.5% | 64.7% | 72.7% | 52.8% | 59.2%
15 | CC(=C(c1ccc(OCCN2CCCC2)cc1)c1ccc(OCCN2CCCC2)cc1)c1ccc(Cl)cc1 | -2.54% (active) | 37.3% | 47.9% | -74% (active) | 78.6% | -72.5% (active) | 26.8% | 86.5% | -48.6% (active) | -43% (active) | -45.8% (active) | -54.8% (active) | -6.74% (active) | -16% (active) | -11.2% (active) | 85.8% | -50.7% (active) | -20.8% (active) | -31.2% (active) | -12% (active)
